Measurements published in PubChem BioAssay (NCI).
This is part of a sample that, as a whole, favours compounds with a hit. Of some 79,000 tested, about 15% had one in any assay. The source made the active and inactive calls. No stated cut-off is given here; in the data, active means growth inhibition above about 70%; inactive means the rest.

How the values were obtained:
[1] = NCI Yeast Anticancer Drug Screen. Data for the rad52 strain (AID 147);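 further: 0% = growth of vehicle-treated control cultures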; conditions: S. cerevisiae rad52 mutant growth inhibition, hits give high values
Summary of the method: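 Yeast strain carrying a DNA damage repair alteration was exposed to test compounds. Growth inhibition was measured relative to vehicle-treated controls.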

[2] = NCI Yeast Anticancer Drug Screen. Data for the wt1 strain (AID 149);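 further: 0% = growth of vehicle-treated wt1 cultures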; conditions: S. cerevisiae wt1 strain (SPY 50644) growth inhibition, hits give high values
Summary of the method: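 Each compound is tested on wt1 yeast and the loss of growth versus vehicle gives the inhibition value.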

[3] = NCI Yeast Anticancer Drug Screen. Data for the rad50EPP+ strain (AID 151);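 further: 0% = growth of vehicle-treated control cultures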; conditions: S. cerevisiae rad50 mutant strain, hits give high values
Summary of the method: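 Yeast strain carrying rad50 alteration (rad50EPP+) exposed to compounds; growth inhibition measured relative to vehicle-treated controls.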

[4] = NCI Yeast Anticancer Drug Screen. Data for the rad50 strain (AID 155);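 further: 0% = growth of vehicle-only cultures of the same strain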; conditions: S. cerevisiae rad50 strain growth inhibition, hits give high values
Summary of the method: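 Vehicle-treated cultures provide the reference for the growth inhibition reported for compound-exposed, repair-deficient yeast.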

[5] = NCI Yeast Anticancer Drug Screen. Data for the mec2-1 strain (AID 157); conditions: S. cerevisiae mec2-1 strain, hits give high values
Summary of the method: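 mec2-1 yeast strain, carrying an alteration in DNA damage repair or cell cycle control, was exposed to compounds; growth inhibition was measured relative to vehicle-treated controls.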

[6] = NCI Yeast Anticancer Drug Screen. Data for the rad14 strain (AID 159);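 further: 0% = growth of vehicle-treated control cultures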; conditions: S. cerevisiae rad14 strain growth inhibition, hits give high values
Summary of the method: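 Inhibition of growth is reported for a repair-deficient yeast mutant following compound treatment, calculated relative to cultures that received vehicle.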

[7] = NCI Yeast Anticancer Drug Screen. Data for the sgs1 mgt1 strain (AID 161);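 further: 0% = growth of cultures given vehicle only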; conditions: S. cerevisiae sgs1 mgt1 strain, hits give high values
Summary of the method: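 Compounds are added to genetically altered yeast, and growth is compared with cultures given vehicle alone to give percent inhibition.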

[8] = NCI Yeast Anticancer Drug Screen. Data for the CLN2oe strain (AID 163);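 further: 0% = growth of vehicle-only control cultures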; conditions: S. cerevisiae CLN2oe strain, hits give high values
Summary of the method: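 Yeast cells carrying a defined cell-cycle control alteration were exposed to test compounds. Growth inhibition was scored against vehicle-treated control cultures.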

[9] = NCI Yeast Anticancer Drug Screen. Data for the cln2 rad14 strain (AID 165);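 further: 0% = growth equal to vehicle treated cultures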; conditions: S. cerevisiae cln2 rad14 strain, hits give high values
Summary of the method: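 Yeast carrying cln2 and rad14 alterations (cell cycle control and DNA damage repair) were exposed to compounds. Growth inhibition was measured against vehicle-treated controls.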

[10] = NCI Yeast Anticancer Drug Screen. Data for the bub3 strain (AID 167); conditions: S. cerevisiae bub3 mutant strain, hits give high values
Summary of the method: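 Mutant yeast screening strain plus compound; vehicle-treated cultures serve as the 0% inhibition reference.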

[11] = NCI Yeast Anticancer Drug Screen. Data for the wt2 strain (AID 169); conditions: S. cerevisiae wt2 strain growth inhibition, hits give high values
Summary of the method: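 Yeast cells were exposed to test compounds, and growth inhibition was measured relative to vehicle-treated controls.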

[12] = NCI Yeast Anticancer Drug Screen. Data for the mlh1 strain (AID 171);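 further: 0% = growth of vehicle-treated control cultures of the same strain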; conditions: S. cerevisiae mlh1 strain growth inhibition, hits give high values
Summary of the method: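 Yeast carrying a defined genetic alteration in DNA damage repair or cell cycle control were exposed to test compounds. Growth inhibition was measured relative to vehicle-treated controls.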

[13] = NCI Yeast Anticancer Drug Screen. Data for the sgs1 strain (AID 173);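 further: 0% = growth of vehicle-only control cultures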; conditions: S. cerevisiae sgs1 mutant, hits give high values
Summary of the method: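 Yeast mutant strains carrying defined defects in DNA damage repair or cell cycle control were exposed to test compounds. Growth inhibition was scored against vehicle-treated controls.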

[14] = NCI Yeast Anticancer Drug Screen. Data for the mlh1 rad18 strain (AID 175); conditions: S. cerevisiae mlh1 rad18 strain growth inhibition, hits give high values
Summary of the method: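 Growth inhibition of the yeast strain was measured after compound exposure and expressed relative to vehicle-treated controls. The strain carries defined defects in DNA damage repair.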

[15] = NCI Yeast Anticancer Drug Screen. Data for the rad18 strain (AID 177); conditions: S. cerevisiae rad18 mutant growth inhibition, hits give high values
Summary of the method: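 Yeast carrying a defined DNA damage repair alteration were exposed to compounds. Growth inhibition was expressed relative to vehicle-treated controls.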

[16] = at 5.0 µM (retest, dose inferred, filed as 0.5)
[17] = at 50.0 µM (retest, dose inferred, filed as 5.0)

Measured: growth inhibition

NP1(Oc2ccc(F)cc2)=NP(N)(Oc2ccc(F)cc2)=NP(Oc2ccc(F)cc2)(Oc2ccc(F)cc2)=N1 (stereo unspecified)
active: [1]; at 11.0 µM 74% | [1]; at 33.0 µM 71% | [1]; at 100.0 µM 96% | [4]; at 11.0 µM 95% | [4]; at 33.0 µM 96% | [4]; at 50.0 µM 94.8% | [4]; at 100.0 µM 96% | [5]; at 50.0 µM 84.7% | [5]; at 100.0 µM 94% | [6]; at 100.0 µM 88% | [7]; at 50.0 µM 97.9% | [8]; at 100.0 µM 94% | [9]; at 50.0 µM 97% | [10]; at 50.0 µM 87.5% | [10]; at 100.0 µM 96% | [12]; at 100.0 µM 84% | [13]; at 100.0 µM 95% | [14]; [17] 86% | [14]; at 50.0 µM 88.2% | [15]; at 33.0 µM 83% | [15]; at 100.0 µM 97%
inactive: [1]; at 1.2 µM -1% | [1]; at 3.7 µM 7% | [2]; at 1.2 µM -2% | [2]; at 3.7 µM 0% | [2]; at 11.0 µM 20% | [2]; at 33.0 µM 41% | [2]; at 100.0 µM 48% | [3]; at 1.2 µM -6% | [3]; at 3.7 µM -2% | [3]; at 11.0 µM 2% | [3]; at 33.0 µM 4% | [3]; at 100.0 µM 1% | [4]; at 1.2 µM 4% | [4]; at 3.7 µM 5% | [4]; [16] 21% | [4]; [17] 64% | [5]; at 1.2 µM 1% | [5]; at 3.7 µM 3% | [5]; [16] 12% | [5]; at 11.0 µM 26% | [5]; at 33.0 µM 28% | [5]; [17] 19% | [6]; at 1.2 µM -2% | [6]; at 3.7 µM 1% | [6]; at 11.0 µM 6% | [6]; at 33.0 µM 15% | [7]; [16] 1% | [7]; [17] 28% | [8]; at 1.2 µM 0% | [8]; at 3.7 µM -3% | [8]; at 11.0 µM 17% | [8]; at 33.0 µM 53% | [9]; [16] 5% | [9]; [17] 54% | [10]; at 1.2 µM 1% | [10]; at 3.7 µM -1% | [10]; [16] 8% | [10]; at 11.0 µM 53% | [10]; at 33.0 µM 23% | [10]; [17] 35% | [11]; at 1.2 µM 0% | [11]; at 3.7 µM 7% | [11]; at 11.0 µM -1% | [11]; at 33.0 µM 22% | [11]; at 100.0 µM 50% | [12]; at 1.2 µM 0% | [12]; at 3.7 µM -2% | [12]; at 11.0 µM 1% | [12]; at 33.0 µM 15% | [13]; at 1.2 µM -3% | [13]; at 3.7 µM 0% | [13]; at 11.0 µM 12% | [13]; at 33.0 µM 51% | [14]; [16] 17% | [15]; at 1.2 µM -1% | [15]; at 3.7 µM 14% | [15]; at 11.0 µM 63%

CCOC(=O)Nc1ccc2c(c1)Cc1ccccc1-2
active: [10]; [17] 88% | [10]; at 50.0 µM 87.2%
inactive: [1]; at 1.2 µM -11% | [1]; at 3.7 µM -10% | [1]; at 11.0 µM -7% | [1]; at 33.0 µM -5% | [1]; at 100.0 µM -5% | [2]; at 1.2 µM -2% | [2]; at 3.7 µM 5% | [2]; at 11.0 µM 11% | [2]; at 33.0 µM 7% | [2]; at 100.0 µM 10% | [3]; at 1.2 µM -6% | [3]; at 3.7 µM -13% | [3]; at 11.0 µM 15% | [3]; at 33.0 µM 21% | [3]; at 100.0 µM 21% | [4]; at 1.2 µM -15% | [4]; at 3.7 µM -14% | [4]; [16] 4% | [4]; at 11.0 µM -23% | [4]; at 33.0 µM -22% | [4]; [17] 2% | [4]; at 50.0 µM -9.4% | [4]; at 100.0 µM -9% | [5]; at 1.2 µM -4% | [5]; at 3.7 µM -4% | [5]; [16] 1% | [5]; at 11.0 µM -6% | [5]; at 33.0 µM -5% | [5]; [17] 12% | [5]; at 50.0 µM -5.5% | [5]; at 100.0 µM -2% | [6]; at 1.2 µM 0% | [6]; at 3.7 µM -8% | [6]; at 11.0 µM 1% | [6]; at 33.0 µM 1% | [6]; at 100.0 µM 3% | [7]; [16] 4% | [7]; [17] 8% | [7]; at 50.0 µM 5.6% | [8]; at 1.2 µM -9% | [8]; at 3.7 µM -12% | [8]; at 11.0 µM -13% | [8]; at 33.0 µM -12% | [8]; at 100.0 µM -7% | [9]; [16] -8% | [9]; [17] -3% | [9]; at 50.0 µM -19% | [10]; at 1.2 µM 35% | [10]; at 3.7 µM 28% | [10]; [16] 49% | [10]; at 11.0 µM 21% | [10]; at 33.0 µM 21% | [10]; at 100.0 µM 26% | [11]; at 1.2 µM 5% | [11]; at 3.7 µM 9% | [11]; at 11.0 µM 14% | [11]; at 33.0 µM 19% | [11]; at 100.0 µM 14% | [12]; at 1.2 µM -14% | [12]; at 3.7 µM -8% | [12]; at 11.0 µM -7% | [12]; at 33.0 µM -7% | [12]; at 100.0 µM -5% | [13]; at 1.2 µM -18% | [13]; at 3.7 µM -12% | [13]; at 11.0 µM -4% | [13]; at 33.0 µM 3% | [13]; at 100.0 µM 0% | [14]; [16] -11% | [14]; [17] -25% | [14]; at 50.0 µM 16.4% | [15]; at 1.2 µM -11% | [15]; at 3.7 µM -7% | [15]; at 11.0 µM -4% | [15]; at 33.0 µM -6% | [15]; at 100.0 µM -10%
